Test results from PubChem BioAssay AID1053117 (Broad Institute, 2014).
Entries with a potency or affinity are not part of this list. Activity calls are given as the source filed them.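 The calls were made as follows: active = compounds lowering cell ATP signal with a fitted half-effect dose at most twice the top valid dose; inconclusive = flat curve with 30 to 70% signal loss, or bad fit; inactive = wrong direction, flat within 30%, or weaker than limit.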

Test: HEK293 cell cytotoxicity, dose response, cytotoxicity control, cherry-picks, set 5 (AID 1053117);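 also: more negative means greater loss of ATP signal and more cytotoxicity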

SMILES: C=C1C(=O)O[C@@H]2C[C@@H](C)[C@@H]3C=CC(=O)[C@@]3(C)[C@@H](O)[C@H]12
- outcome: inactive
